Measurements: PubChem BioAssay (NCI)
This is part of a sample that, as a whole, favours compounds with a hit. Of some 83,000 tested, about 20% had one in any assay.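 Activity criterion: percent growth below 10, measured after cells in 96-well plates were exposed to a single compound concentration for 48 hours.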 A number with no mark means an inactive call. Active and inactive are the calls of the source.

Columns and labels:
Experiment in all cases: NCI-60 one-dose screen, 48 h (100 = growth as untreated, 0 = no growth, -100 = all killed)
Conditions in all cases: 10 µM unless noted
SR leukemia = system: SR leukemia
RPMI-8226 leukemia = system: RPMI-8226 leukemia
OVCAR-5 ovarian = system: OVCAR-5 ovarian
SK-OV-3 ovarian = system: SK-OV-3 ovarian
IGROV1 ovarian = system: IGROV1 ovarian
OVCAR-3 ovarian = system: OVCAR-3 ovarian
HS 578T breast = system: HS 578T breast
NCI/ADR-RES ovarian = system: NCI/ADR-RES ovarian
T-47D breast = system: T-47D breast
BT-549 breast = system: BT-549 breast
MDA-MB-435 melanoma = system: MDA-MB-435 melanoma
SW-620 colon = system: SW-620 colon
MCF7 breast = system: MCF7 breast
HCT-116 colon = system: HCT-116 colon
KM12 colon = system: KM12 colon
OVCAR-8 ovarian = system: OVCAR-8 ovarian
OVCAR-4 ovarian = system: OVCAR-4 ovarian
HCC-2998 colon = system: HCC-2998 colon

Row | Compound | growth (SR leukemia) | growth (RPMI-8226 leukemia) | growth (OVCAR-5 ovarian) | growth (SK-OV-3 ovarian) | growth (IGROV1 ovarian) [%] | growth (OVCAR-3 ovarian) | growth (HS 578T breast) | growth (NCI/ADR-RES ovarian) | growth (T-47D breast) | growth (BT-549 breast) | growth (MDA-MB-435 melanoma) | growth (SW-620 colon) | growth (MCF7 breast) | growth (HCT-116 colon) | growth (KM12 colon) | growth (OVCAR-8 ovarian) | growth (OVCAR-4 ovarian) | growth (HCC-2998 colon)
1 | CCCCCCCCCCCCC1CCC/C=C\CCC(=O)O1 (configuration not stated) | 71.4% | 94% | 102% | 95.3% | 102 | 102% | 107% | 102% | 90% | 112% | 104% | 103% | 95.6% | 91.1% | 110% | – | – | –
2 | Nc1nc(N)nc(NCc2ccccc2)n1 | – | 107% | 103% | 115% | 109 | 105% | 120% | 100% | 98.2% | 106% | 112% | 112% | 95.8% | 106% | 104% | 117% | 128% | 94.7%
3 | COc1ccc(-c2nc(SCCC(C)C)nc(N/N=C(/C)c3ccc(C)cc3)c2C#N)cc1 | – | 88% | 85.4% | 95.7% | 84.7 | 102% | 85.1% | 89.8% | 87.1% | 91% | 103% | 95.2% | 91.4% | 93.2% | 93.5% | 88.1% | 103% | 99%
4 | COC(=O)N[C@H]1CCc2cc(OC)c(OC)c(OC)c2-c2ccc(SC)c(=O)cc21 | 3.05% (active) | – | 9.44% (active) | 24.6% | 19.9 | -20.6% (active) | 2.61% (active) | -22% (active) | 50.2% | -4.09% (active) | -29.5% (active) | 16.9% | 14.7% | 5.32% (active) | 1.21% (active) | 9.33% (active) | 39.8% | 6.51% (active)
5 | Cc1c(C2=CCCCC2)c2ccccn2c1C(=O)c1cccc(S(=O)(=O)N2CCOCC2)c1 | – | 46.9% | 106% | 92.6% | 75.7 | 73% | 75.8% | 60.5% | 79.3% | 54.8% | – | 98.2% | 93.4% | 43% | 72.3% | 94.9% | 52.2% | 82.2%
6 | COc1cc(CCNc2nc3cc(N)cc(N)c3nc2-c2ccccc2)cc(OC)c1 | – | -39.6% (active) | 13.4% | 82.3% | 27.8 | -66.2% (active) | -70.5% (active) | 39.1% | -31% (active) | 19.1% | -56.8% (active) | -56.7% (active) | -79.9% (active) | -35.9% (active) | 4.39% (active) | -22.2% (active) | -94.9% (active) | –
7 | COc1ccc(-n2cc(-c3cc(OC)c(OC)c(OC)c3)n(C(C)=O)c2=O)cc1 | – | 123% | 78.3% | 94.6% | 107 | 108% | 92.3% | 100% | 77.2% | 100% | 84.3% | 98.1% | 71.5% | 94% | 85% | 91.8% | 79.9% | 108%
8 | COc1ccc(C(=O)c2cc(C)c(OC)c(C)c2)c(OC)c1N(C(=O)C(Cl)Cl)C(=O)C(Cl)Cl | – | 19.9% | 33.1% | 1.2% (active) | 31.3 | -13.4% (active) | 22.1% | -1.2% (active) | 52.4% | 5.7% (active) | -37.5% (active) | 19% | 13.4% | 4.88% (active) | 5.55% (active) | 16% | 62.1% | 14.7%
9 | COc1ccc(C(O)c2cc3c(N)c(C(=O)Nc4ccc(Br)cc4)sc3nc2C)cc1 (configuration not stated) | – | -4.62% (active) | 59% | 27.7% | 43.6 | -34.9% (active) | 3.84% (active) | 18.5% | 18.8% | 50.8% | -39.8% (active) | 23.7% | 18.6% | 21% | 4.23% (active) | 30.6% | 42.9% | 46.7%
10 | O=C1/C(=C\c2cn(Cc3ccccc3)c3ccc(Br)cc23)c2ccccc2N1c1c(Cl)cccc1Cl | – | 104% | 99% | 101% | 105 | 119% | 110% | 98.4% | 94.5% | 106% | 105% | 108% | 96.7% | 94.7% | 104% | 98% | 91.9% | 106%
11 | COc1cccc2c1C(=O)c1c(O)c3c(c(O)c1C2=O)C[C@@](O)(C(=O)CO)C[C@@H]3O[C@H]1C[C@H](N)[C@@H](O)[C@H](C)O1 | – | 6.05% (active) | 15.2% | 7.22% (active) | 18.4 | -0.462% (active) | -18.2% (active) | 70.5% | 4.43% (active) | -39% (active) | -77.6% (active) | 0.619% (active) | 4.48% (active) | 5.25% (active) | 1.25% (active) | 7.14% (active) | 7.72% (active) | -22.8% (active)
12 | CC1=NNC(=O)C1CCC(=O)N/N=C(\C)c1ccc2ccccc2c1 (configuration not stated) | – | 107% | 77.2% | 126% | 92.6 | 105% | 114% | 94.3% | 146% | 118% | 86.5% | 103% | 98.9% | 92.7% | 98.9% | 102% | 117% | 107%
13 | COc1ccc(C(O)c2cc3c(N)c(C(=O)Nc4ccc(Cl)cc4)sc3nc2C)cc1 (configuration not stated) | – | 5.22% (active) | 46.8% | 32.1% | 33 | -35.7% (active) | 7.82% (active) | 16% | 37.4% | 66.4% | -52.5% (active) | 27.1% | 16.6% | 21.7% | 9.89% (active) | 30.6% | 38.4% | 23%
14 | O=C1Nc2c(ccc(Cl)c2Cl)/C1=C/c1ccccn1 | – | 107% | 85.1% | 94% | 73.1 | 84.6% | 63.9% | 82.5% | 56.9% | 92.1% | 77.2% | 76.8% | 29% | – | 87.1% | 81% | 76.5% | 85.1%
15 | COc1cc2nc(-c3ccc(C(F)(F)F)cc3)cc(OCCN3CCCC3)c2cc1OC | – | 55.9% | 67.6% | 86.3% | 60.9 | 97.3% | 79.8% | 72.9% | 86.5% | 70.4% | 97.2% | 91.2% | 85.1% | 67.3% | 93.7% | 91% | 94.9% | –
16 | COc1ccc(-c2cnnc3c(-c4cccc(C(F)(F)F)c4)cnn23)cc1 | – | 45.8% | 81% | 15.1% | 64.1 | 26.4% | 20.1% | 60.5% | 48.9% | -34.9% (active) | 47.2% | 79.3% | 73.9% | 2.24% (active) | 82.6% | 19.6% | 35.7% | 81.5%
17 | O=C1/C(=C/c2ccc(O)cc2)COc2ccc(-c3ccccc3)cc21 | – | -29.7% (active) | 102% | 107% | 51.6 | 56.5% | 88.2% | 78.2% | 30.8% | 80.9% | – | 76.4% | 34.2% | 32.1% | 19.4% | 71.9% | 100% | 82%
